Shown are actives, neighbours in structure and some others; about 3.3% of the full set was active somewhere.
SUMO HTRF inh = inhibitors of human SUMOylation (UBC9); P63279; HTRF SUMOylation assay, SAE1/SAE2 + UBC9, in vitro; inhibition, % at 35 µM; 0.36% of 290,000 active; AID 2006; in the data active = inhibition above about 50%, passing the limit was not always enough
Target sequence (P63279 whole entry, looked up): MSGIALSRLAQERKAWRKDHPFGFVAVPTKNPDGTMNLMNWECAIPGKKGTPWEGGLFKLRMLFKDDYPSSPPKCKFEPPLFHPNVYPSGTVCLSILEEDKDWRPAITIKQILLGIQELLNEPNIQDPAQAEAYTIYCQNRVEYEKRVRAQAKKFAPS
HGIII-sPLA2 inh = Blocks human group III sPLA2 activity | QFRET BODIPY PC-A2 liposome hydrolysis, fluorescence | inhibition, % at 12.2 µM | 0.56% of 370,000 active | AID 743126;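 active = inhibition above mean plus 3 SD of compounds lying within the high and low control bounds, cut at about 19% in these data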
UBC13 polyUb = inhibitors of human UBC13 polyubiquitin chain formation; P61088; TR-FRET; inhibition, % at 20 µM; 0.47% of 330,000 active; in the data active = inhibition above about 45%, passing the limit was not always enough
Target sequence (P61088 whole entry, looked up): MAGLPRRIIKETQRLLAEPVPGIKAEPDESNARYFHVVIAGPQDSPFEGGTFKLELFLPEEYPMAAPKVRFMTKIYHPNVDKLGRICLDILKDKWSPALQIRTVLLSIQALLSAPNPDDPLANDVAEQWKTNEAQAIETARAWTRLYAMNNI
GRIN3A LBD mod = modulators (binders) of human NR3A ligand-binding domain; Tm shift relative to glycine control, % at 25 µM; 2.5% of 340,000 active; NR3A LBD differential scanning fluorimetry, Tm shift; 0% = protein alone, 100% = glycine-bound protein;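 active = melting temperature shift of at least 10% of the positive control shift, at one fixed dose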
Large screens that a line does not name were inactive.

CCOC(=O)c1cc(CC)sc1NC(=O)c1cc(OCC)c(OCC)c(OCC)c1	GRIN3A LBD mod 11
O=C(Nc1ccc(Oc2cccnc2)cc1)C1CCN(Cc2cc(Cl)ccc2O)CC1	GRIN3A LBD mod 87.7
CCCCNC(=O)Nc1ccccc1C(=O)Nc1ccc(OC)cc1	GRIN3A LBD mod 11
COc1ccc(Br)cc1C(=O)Nc1ccc(C(=O)NCC(C)C)cc1	none
O=c1/c(=C\c2ccc(O)cc2)sc2n1C(c1ccccc1)C(c1ccccc1)=NN=2 (configuration not stated)	GRIN3A LBD mod 15
COC[C@H]1CCCN1c1cccc2c1S(=O)(=O)N1CC[C@H](C1)O2	none (no result: SUMO HTRF inh, UBC13 polyUb, GRIN3A LBD mod)
CCN(c1ccccc1)S(=O)(=O)c1ccc(Cl)c(NC(=O)COC(=O)c2cc(O)c3ccccc3c2O)c1	none (no result: HGIII-sPLA2 inh, GRIN3A LBD mod)
Nc1ncnc(Nc2ccc(F)cc2)n1	none
COc1ccc(/C=C/c2nc3ccccc3n2Cc2ccccc2OC)cc1	none
Oc1ccccc1-c1nc(/C=C/c2ccccc2)nn1-c1ccccc1	none (no result: UBC13 polyUb)
COc1ccc(C(=O)/C=C/Nc2ccc(S(=O)(=O)Nc3cccc(C(C)=O)c3)cc2)cc1	GRIN3A LBD mod 13
C=C(C)COc1ccc(-c2[nH]ncc2Oc2ccccc2OC)c(O)c1	GRIN3A LBD mod 16
CCOC(=O)N1CCN(C(=O)CSc2nnc(-c3cccc(OC)c3)o2)CC1	none
COC(=O)[C@]12C[C@H](CC(=O)N3CCCCC3)C(=O)N(Cc3ccc(Cl)cc3Cl)C1=C[C@H](COCc1ccccc1)O[C@@H]2C	none (no result: SUMO HTRF inh, UBC13 polyUb, GRIN3A LBD mod)
Nn1c(SCC(=O)Nc2ccccc2-c2ccccc2)nnc1-c1cc(-c2ccccc2)n[nH]1	none (no result: SUMO HTRF inh, UBC13 polyUb, GRIN3A LBD mod)
Cc1ccc(S(=O)(=O)NC(C)C(=O)Nc2cccc([N+](=O)[O-])c2)cc1 (configuration not stated)	none
C[C@H]1CCCN1c1cccc2c1S(=O)(=O)N1CC[C@H](C1)O2	none (no result: SUMO HTRF inh, UBC13 polyUb, GRIN3A LBD mod)
Nn1c(SCC(=O)N2CCOCC2)nnc1-c1n[nH]c2c1CCC2	none (no result: SUMO HTRF inh, UBC13 polyUb, GRIN3A LBD mod)
Cc1ccc(S(=O)(=O)NCC(=O)N2CCN(c3ccccn3)CC2)cc1C	none (no result: SUMO HTRF inh, UBC13 polyUb, GRIN3A LBD mod)
O=C(/C=C/c1ccc(S(=O)(=O)NCc2ccco2)cc1)N1CCN(c2ccccc2)CC1	GRIN3A LBD mod 16
O=C(CCc1ccccc1Cl)Nc1cc(S(=O)(=O)N2CCOCC2)ccc1N1CCCC1	none (no result: SUMO HTRF inh, UBC13 polyUb)
O=C(Nc1ccc2c(c1)OCCO2)Nc1ccc2c(c1)OCO2	none
Cc1onc(-c2c(Cl)cccc2Cl)c1C(=O)NC(=S)Nc1sc2c(c1C(N)=O)CCC(C)C2 (configuration not stated)	GRIN3A LBD mod 30
O=C(N/N=C/c1ccc(Cl)cc1Cl)c1ccc2nc[nH]c2c1	none (no result: SUMO HTRF inh)
O=C(CN(c1cccc(Br)c1)S(=O)(=O)c1ccccc1)N/N=C/c1cc([N+](=O)[O-])ccc1O	GRIN3A LBD mod 13.5 (no result: SUMO HTRF inh)
CCOc1ccc(S(=O)(=O)N2CCCC2)cc1	GRIN3A LBD mod 12.7
CCOc1ccc(C(=O)NCCCCNC(=O)c2ccc(OCC)cc2)cc1	GRIN3A LBD mod 15
COc1ccc(NC(=O)[C@@H]2CC=C[C@@H]3CCN(C4CCCCC4)C(=O)[C@@H]32)cc1	GRIN3A LBD mod 12 (no result: SUMO HTRF inh)
COc1ccc(NS(=O)(=O)c2ccc(OC)c(NC(=O)CNC(=O)c3ccc(OC)cc3)c2)cc1	none (no result: SUMO HTRF inh)
CCc1nc2ccccc2c(C(=O)OCC(=O)C(C)(C)C)c1C	none
COC(=O)[C@@H]1[C@H](O[Si](C)(C)C(C)(C)C)[C@H]2O[C@H]2C[C@H]1S(=O)(=O)c1ccccc1	none (no result: SUMO HTRF inh, UBC13 polyUb, GRIN3A LBD mod)
COc1cc2c(=O)n(Cc3ccco3)c(=O)n(CC(=O)c3ccc(Br)cc3)c2cc1OC	GRIN3A LBD mod 14
O=C(N/N=C/c1c(Cl)[nH]c2ccccc12)c1ccc2c(c1)OCCO2	GRIN3A LBD mod 17.7
Cc1ccc(S(=O)(=O)Nc2ccc(NC(=O)c3cccs3)cc2)cc1	GRIN3A LBD mod 18
CC(C)(C)OC(=O)N1CCC(N[C@@H](Cc2c[nH]c3ccccc23)C(=O)NCCc2c[nH]c3ccccc23)(C(=O)NC2CCCCC2)CC1	none (no result: SUMO HTRF inh, UBC13 polyUb, GRIN3A LBD mod)
COc1ccc(OC)c(NC(=O)CSc2nnc(C3CCCCC3)n2N)c1	GRIN3A LBD mod 14 (no result: SUMO HTRF inh)
COc1ccc(/C=N/NC(=S)Nc2ccccc2)cc1COc1ccc(F)cc1	none
O=C(Cn1cnc2c(NCc3ccccc3)ncnc21)NCCCc1ccccc1	GRIN3A LBD mod 17 (no result: SUMO HTRF inh, UBC13 polyUb)
CCN(CC)S(=O)(=O)c1ccc(S(=O)(=O)Nc2ccc3c(c2)oc2ccccc23)cc1	GRIN3A LBD mod 24
CCc1ccc(-c2cn(C3CCCCC3)c(=S)[nH]2)cc1	HGIII-sPLA2 inh 23.0
Cc1ccc(NC(=O)OC2CC3CC2[C@H]2CCCCN2C3)cc1C (some centres not stated)	none (no result: SUMO HTRF inh, UBC13 polyUb, GRIN3A LBD mod)
Cc1ccccc1C(=O)N=c1c(C#N)cc2c(=O)n3cccc(C)c3nc2n1Cc1ccco1	none (no result: HGIII-sPLA2 inh, GRIN3A LBD mod)
COc1ccc(-c2cc3ccc(OC)cc3cn2)cc1	GRIN3A LBD mod 41 (no result: SUMO HTRF inh)
Cc1cccc(-c2nnc(SCC(=O)Nc3ccc(-c4nc5ccc(C)cc5s4)cc3)n2Cc2ccco2)c1	none (no result: SUMO HTRF inh, UBC13 polyUb, GRIN3A LBD mod)

Compound activity from PubChem BioAssay.
